# PubChem BioAssay (NCATS)
# Records with an inconclusive call do not appear. Where a call stands in place of a potency, no number is given. Calls of active or inactive are those of the source. Unless noted, calls follow the shape of the dose curve; as a rule, active = well fitted curve in the direction sought with a large enough effect; inconclusive = small, poorly fitted or top-dose-only effect, or another doubt; inactive = no such curve, though single readings can be large; an effect the other way counts as inactive or inconclusive.
# Experiments:
# [1] = target: Cytochrome P450 1A2 (Homo sapiens) (UniProt P05177); experiment: p450-cyp1a2 (AID 410; calls by dose curve; also: potency is read from the fitted curve at half-maximal effect); conditions: recombinant CYP1A2, luciferin-ME demethylation, luminescence; series mostly up to 57 µM
# How it was run: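 Luminescent readout of luciferin formed from Luciferin-ME by human CYP1A2; data normalized against complete inhibition by 57 uM furafylline. Enzyme 20nM, substrate 100uM at Km, 100mM KPO4 buffer, 60 min reaction at room temperature.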
# [2] = target: ATP-dependent 6-phosphofructokinase (Trypanosoma brucei brucei) (UniProt O15648); experiment: qHTS Assay to Find Inhibitors of T. brucei phosphofructokinase: hit validation (AID 492961);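 also: luminescence reports ADP formed as PFK phosphorylates fructose-6-phosphate with ATP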; conditions: T. brucei PFK, ADP-Glo luminescence; series mostly up to 51.4 µM
# How it was run: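 Inhibition of parasite PFK is measured as reduced ADP formation, quantified via luciferase after ATP depletion. Assay used 0.1 mM ATP, 0.5 mM F6P, 1.25 nM enzyme, 45 min incubation.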
# [3] = S16 Schwann cell viability assay (CellTiter-Glo assay) (AID 624031); conditions: S16 rat Schwann cells viability, 24 h; series mostly up to 57.5 µM; also: nearly all actives have a fitted effect of over 70% in size; also: potency is read from the fitted curve at half-maximal effect
# How it was run: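 Following overnight culture in 10% FBS DMEM, parental S16 rat Schwann cells are dosed for 24 h at 37 °C. Viability is read as CellTiter-Glo luminescence and expressed as % activity relative to DMSO (0%) and no-cell wells.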
# C2A = experiment: qHTS profiling for inhibitors of Plasmodium falciparum proliferation (AID 504749); also: nearly all actives have a fitted effect of over 60% in size; also: potency is read from the fitted curve at half-maximal effect; conditions: P. falciparum in erythrocytes, SYBR Green DNA, 72 h; series mostly up to 28.7 µM
# How it was run: (§1)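 P. falciparum-infected erythrocytes (0.3% parasitemia, 2.5% hematocrit) incubated with compound 72 h at 37 C, 5% CO2. Parasite DNA detected by SYBR Green after lysis, overnight at room temperature; normalised to 0.29 uM artemisinin and DMSO.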
# CP203 = experiment: as above; conditions: P. falciparum in erythrocytes, SYBR Green DNA, 72 h; series mostly up to 28.7 µM
# How it was run: as §1
# CP217 = experiment: as above; conditions: P. falciparum in erythrocytes, SYBR Green DNA, 72 h; series mostly up to 28.7 µM
# How it was run: as §1
# CP237 = experiment: as above; conditions: P. falciparum in erythrocytes, SYBR Green DNA, 72 h; series mostly up to 28.7 µM
# How it was run: as §1
# CP260 = experiment: as above; conditions: P. falciparum in erythrocytes, SYBR Green DNA, 72 h; series mostly up to 28.7 µM
# How it was run: as §1
# CP266 = experiment: as above; conditions: P. falciparum in erythrocytes, SYBR Green DNA, 72 h; series mostly up to 28.7 µM
# How it was run: as §1
# CP291 = experiment: as above; conditions: P. falciparum in erythrocytes, SYBR Green DNA, 72 h; series mostly up to 28.7 µM
# How it was run: as §1
# DFO2036 = experiment: as above; conditions: P. falciparum in erythrocytes, SYBR Green DNA, 72 h; series mostly up to 28.7 µM
# How it was run: as §1
# Dd2 = experiment: as above; conditions: P. falciparum in erythrocytes, SYBR Green DNA, 72 h; series mostly up to 28.7 µM
# How it was run: as §1
# FAB9 = experiment: as above; conditions: P. falciparum in erythrocytes, SYBR Green DNA, 72 h; series mostly up to 28.7 µM
# How it was run: as §1
# GB4 = experiment: as above; conditions: P. falciparum in erythrocytes, SYBR Green DNA, 72 h; series mostly up to 28.7 µM
# How it was run: as §1
# PC49 = experiment: as above; conditions: P. falciparum in erythrocytes, SYBR Green DNA, 72 h; series mostly up to 28.7 µM
# How it was run: as §1
# SC27B = experiment: as above; conditions: P. falciparum in erythrocytes, SYBR Green DNA, 72 h; series mostly up to 28.7 µM
# How it was run: as §1
# AS120 = experiment: as above; conditions: P. falciparum in erythrocytes, SYBR Green DNA, 72 h; series mostly up to 28.7 µM
# How it was run: as §1
# CP247 = experiment: as above; conditions: P. falciparum in erythrocytes, SYBR Green DNA, 72 h; series mostly up to 28.7 µM
# How it was run: as §1
# PAD = experiment: as above; conditions: P. falciparum in erythrocytes, SYBR Green DNA, 72 h; series mostly up to 28.7 µM
# How it was run: as §1
# TAB165 = experiment: as above; conditions: P. falciparum in erythrocytes, SYBR Green DNA, 72 h; series mostly up to 28.7 µM
# How it was run: as §1
# Sequence of ATP-dependent 6-phosphofructokinase (Trypanosoma brucei brucei) (O15648 whole entry, looked up): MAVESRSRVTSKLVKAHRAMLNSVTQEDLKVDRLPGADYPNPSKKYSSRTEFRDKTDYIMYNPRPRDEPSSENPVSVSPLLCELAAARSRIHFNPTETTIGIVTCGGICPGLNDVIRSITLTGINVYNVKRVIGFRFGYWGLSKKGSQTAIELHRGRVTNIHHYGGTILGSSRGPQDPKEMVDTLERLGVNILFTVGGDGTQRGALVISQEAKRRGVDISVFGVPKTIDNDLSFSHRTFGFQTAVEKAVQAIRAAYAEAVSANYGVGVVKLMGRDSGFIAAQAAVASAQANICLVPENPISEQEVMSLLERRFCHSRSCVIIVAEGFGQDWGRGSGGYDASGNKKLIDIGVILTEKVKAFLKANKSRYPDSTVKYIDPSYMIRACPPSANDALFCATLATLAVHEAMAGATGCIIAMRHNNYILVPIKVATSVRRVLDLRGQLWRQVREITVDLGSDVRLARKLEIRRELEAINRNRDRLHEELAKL
# Sequence of Cytochrome P450 1A2 (Homo sapiens) (P05177 whole entry, looked up): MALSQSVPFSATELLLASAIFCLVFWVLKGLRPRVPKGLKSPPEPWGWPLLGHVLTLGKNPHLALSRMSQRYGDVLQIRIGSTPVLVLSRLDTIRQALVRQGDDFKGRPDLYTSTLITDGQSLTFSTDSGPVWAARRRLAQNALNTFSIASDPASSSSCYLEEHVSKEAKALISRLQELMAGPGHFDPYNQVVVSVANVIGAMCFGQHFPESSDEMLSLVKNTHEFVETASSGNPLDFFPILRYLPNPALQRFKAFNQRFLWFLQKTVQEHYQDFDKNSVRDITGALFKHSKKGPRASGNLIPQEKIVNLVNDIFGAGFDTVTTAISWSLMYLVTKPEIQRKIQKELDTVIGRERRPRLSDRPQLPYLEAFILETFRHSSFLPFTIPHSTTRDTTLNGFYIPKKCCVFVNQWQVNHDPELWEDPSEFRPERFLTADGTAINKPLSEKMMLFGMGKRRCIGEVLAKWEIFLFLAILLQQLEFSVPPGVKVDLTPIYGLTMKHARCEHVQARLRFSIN
Structure (SMILES),Potency [1],outcome [2],Potency [3],Potency (C2A),Potency (CP203),Potency (CP217),Potency (CP237),Potency (CP260),Potency (CP266),Potency (CP291),Potency (DFO2036),Potency (Dd2),Potency (FAB9),Potency (GB4),Potency (PC49),Potency (SC27B),Potency (AS120),Potency (CP247),Potency (PAD),Potency (TAB165)
COc1c2ccoc2cc2oc(=O)ccc12,0.0158 µM (active),–,–,–,–,–,–,–,–,–,–,–,–,–,–,–,–,–,–,–
O=NCc1ccc([N+](=O)[O-])o1,–,inactive,inactive,inactive,inactive,inactive,inactive,inactive,inactive,inactive,inactive,inactive,inactive,13.5 µM (active),inactive,inactive,–,–,–,–
CN1CC[C@H](CN2c3ccccc3Sc3ccccc32)C1,5.01 µM (active),inactive,36.1 µM (active),10 µM (active),9.53 µM (active),11.2 µM (active),6.31 µM (active),11.2 µM (active),inactive,15.1 µM (active),12.6 µM (active),3.55 µM (active),–,13.5 µM (active),–,11.2 µM (active),12.6 µM (active),7.94 µM (active),8.91 µM (active),12.6 µM (active)
CCN1/C(=C/C=C/C=C/c2sc3ccccc3[n+]2CC)Sc2ccccc21,–,–,7.21 µM (active),3.55 µM (active),6.75 µM (active),4.47 µM (active),1.58 µM (active),0.631 µM (active),9.53 µM (active),13.5 µM (active),3.55 µM (active),2.24 µM (active),3.16 µM (active),7.57 µM (active),5.62 µM (active),6.31 µM (active),5.01 µM (active),4.47 µM (active),5.01 µM (active),3.98 µM (active)
S=C1NC=NC2N=CNC12 (stereo unspecified),–,inactive,inactive,inactive,–,inactive,inactive,inactive,10.7 µM (active),–,inactive,inactive,inactive,–,inactive,inactive,inactive,inactive,inactive,inactive
CN(C)CCCCCCN(C)C,–,inactive,inactive,inactive,inactive,inactive,inactive,inactive,inactive,inactive,inactive,inactive,inactive,inactive,inactive,inactive,inactive,inactive,inactive,inactive
COc1ccc2[nH]cc(CCNc3ncncc3-c3ccccc3C(F)(F)F)c2c1,10 µM (active),–,–,–,–,–,–,–,–,–,–,–,–,–,–,–,–,–,–,–
COc1cccc(Cn2c(=O)cnc3cnc(N(C)C)nc32)c1,6.31 µM (active),–,–,–,–,–,–,–,–,–,–,–,–,–,–,–,–,–,–,–
C1OCOCO1,–,inactive,inactive,inactive,inactive,inactive,inactive,inactive,inactive,inactive,inactive,inactive,inactive,inactive,inactive,inactive,inactive,inactive,inactive,inactive
c1ccc(Nc2nc(-c3ccoc3)nc3ccccc23)cc1,0.2 µM (active),–,–,–,–,–,–,–,–,–,–,–,–,–,–,–,–,–,–,–
O=c1cnc2cnc(N3CCOCC3)nc2n1Cc1cccs1,2.51 µM (active),–,–,–,–,–,–,–,–,–,–,–,–,–,–,–,–,–,–,–
C/C=C\c1ccc(OC)cc1,–,inactive,inactive,inactive,inactive,inactive,inactive,inactive,inactive,inactive,inactive,inactive,inactive,inactive,inactive,inactive,inactive,inactive,inactive,inactive
CC(C)(CO)C(O)C(=O)NCCCC(=O)O (stereo unspecified),–,–,inactive,–,–,–,–,–,–,–,–,–,inactive,inactive,inactive,–,0.0071 µM (active),0.0112 µM (active),inactive,0.0398 µM (active)
NC1=NC(S)C2N=CN=C2N1 (stereo unspecified),–,inactive,–,inactive,inactive,inactive,inactive,inactive,inactive,inactive,inactive,inactive,inactive,inactive,inactive,inactive,inactive,inactive,inactive,inactive
CN(C)C(=O)c1ccc(-c2ccc3ncnc(Nc4ccc(F)cc4)c3c2)cc1,20 µM (active),–,–,–,–,–,–,–,–,–,–,–,–,–,–,–,–,–,–,–
